About 14,000 (4.5%) of roughly 310,000 compounds showed an effect of 50% or more. The effect is printed as a negative number. The list comes from a sample in which strong results are over-represented; it also holds similar structures and randomly drawn compounds.
Target: human ether-à-go-go-related gene (hERG) potassium channel (human, UniProt Q12809)
Assay: primary screen, population patch clamp on CHO cells stably expressing hERG; higher = less effect of the substance
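Also: peak tail current of the secondary pulse compared with the same well before compound.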

human ether-à-go-go-related gene (hERG) potassium channel, sequence (Q12809 whole entry, looked up): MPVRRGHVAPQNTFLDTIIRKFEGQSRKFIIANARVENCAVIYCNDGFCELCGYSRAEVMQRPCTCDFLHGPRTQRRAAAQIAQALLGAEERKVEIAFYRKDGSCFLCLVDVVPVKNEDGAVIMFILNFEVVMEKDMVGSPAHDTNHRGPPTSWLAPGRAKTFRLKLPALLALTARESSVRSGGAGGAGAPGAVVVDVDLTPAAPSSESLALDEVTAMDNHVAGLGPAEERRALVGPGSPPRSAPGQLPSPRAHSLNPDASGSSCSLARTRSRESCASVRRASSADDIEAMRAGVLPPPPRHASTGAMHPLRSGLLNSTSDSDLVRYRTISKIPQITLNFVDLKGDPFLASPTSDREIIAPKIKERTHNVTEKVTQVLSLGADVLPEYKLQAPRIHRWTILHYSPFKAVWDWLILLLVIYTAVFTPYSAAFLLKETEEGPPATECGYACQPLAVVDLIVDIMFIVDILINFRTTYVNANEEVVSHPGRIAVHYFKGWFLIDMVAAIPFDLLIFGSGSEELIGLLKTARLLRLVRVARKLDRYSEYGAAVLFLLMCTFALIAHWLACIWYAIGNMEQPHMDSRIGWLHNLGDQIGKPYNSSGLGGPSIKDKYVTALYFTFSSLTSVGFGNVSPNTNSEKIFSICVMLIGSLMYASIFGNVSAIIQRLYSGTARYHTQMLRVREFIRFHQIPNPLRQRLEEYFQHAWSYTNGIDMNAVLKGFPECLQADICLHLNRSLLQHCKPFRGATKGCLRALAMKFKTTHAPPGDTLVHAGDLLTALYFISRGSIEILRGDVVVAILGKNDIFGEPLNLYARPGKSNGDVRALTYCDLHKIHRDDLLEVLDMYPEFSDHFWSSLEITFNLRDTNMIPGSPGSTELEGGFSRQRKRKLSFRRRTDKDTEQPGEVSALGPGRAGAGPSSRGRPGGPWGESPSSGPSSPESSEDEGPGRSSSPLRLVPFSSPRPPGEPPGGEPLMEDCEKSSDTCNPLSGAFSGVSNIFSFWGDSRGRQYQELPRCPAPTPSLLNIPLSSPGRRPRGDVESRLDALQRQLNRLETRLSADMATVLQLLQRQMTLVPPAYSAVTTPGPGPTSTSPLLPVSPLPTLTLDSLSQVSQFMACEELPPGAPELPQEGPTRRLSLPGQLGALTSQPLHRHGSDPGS

Compound	hERG current change (%, negative = inhibition) at 10uM [%]
CC(C)(C)n1nnnc1C(c1ccc(F)cc1)N1CCC(C(N)=O)CC1.Cl (stereo not drawn)	11.3
COc1ccc(C2CC(=O)C3=C(C2)Nc2ccccc2N(C(C)=O)C3c2ccco2)cc1 (stereo not drawn)	-35.8
Cc1ccc(/C=C2\C(=N)N3N=C(CC(=O)N4CCOCC4)SC3=NC2=O)o1	12.2
CC(=O)Nc1ccc(S(=O)(=O)NCCCN2CCOCC2)cc1	16
COc1ccccc1N1CCN(S(=O)(=O)/C=C/c2ccccc2)CC1	-11.3
O=C(/C=N/O)Nc1ccccc1C(=O)O	-13.7
COc1nc2ccccc2nc1N1CCN(c2ccc(F)cc2)CC1	17.5
Cc1nc(N2CCN(S(=O)(=O)c3ccc(F)cc3)CC2)c2c(-c3cccs3)csc2n1	11.6
CCOc1cc(N2CCOCC2)c(OCC)cc1NC(=O)COC(=O)c1cc2ccccc2cc1O	-11.7
Cc1[nH]n(-c2ccc([N+](=O)[O-])cc2)c(=O)c1C=NCCN1CCN(C(=O)c2ccc(F)cc2)CC1	-73.7
COc1ccc2[nH]cc(CCCN3C(=O)c4ccccc4C3=O)c2c1	-4.87
CCCCCCn1c(C(C)NC(=O)c2ccco2)nc2ccccc21 (stereo not drawn)	-59.9
CC(Sc1nnc(C2CC2)n1C1CC1)C(=O)Nc1cccc(S(=O)(=O)N(C)C)c1 (stereo not drawn)	-19.5
CC(=O)Nc1cccc(C(=O)/C=C/c2ccc(F)cc2)c1	-31.1
CC(/C=C/C=C/c1ccccc1)=N/NC(=O)c1ccc2c(c1)OCCO2	7.79
CC(C)N1CCC(N2CCN(CCCc3ccccc3)CC2CCO)CC1 (stereo not drawn)	10.1
CCN(CC)C(=O)N1CCN(c2c([N+](=O)[O-])c(=O)oc3ccccc23)CC1	-25.7
COc1ccc(OCc2n(CC(=O)OC3CC(C)CCC3C(C)C)c3ccccc3[n+]2C)cc1.[Cl-] (stereo not drawn)	-76.4
CN1CCN(c2nc(-c3ccccc3)c3cc(Cl)ccc3n2)CC1	-48.1
COc1ccc2oc(C(=O)OCC(=O)NC3CC3)c(C)c2c1	11
CC(=O)c1ccc(OCC(O)CN2CCN(c3ccccn3)CC2)cc1.Cl (stereo not drawn)	-25.8

Compound	hERG current change (%, negative = inhibition) at 10uM [%]
O=C(NCCN1CCOCC1)c1cccc(S(=O)(=O)N2CCCCCC2)c1	7.38
COc1ccc([C@H]2CC(=O)C=C(c3cccc(CO)c3)C2)cc1	-59.3
CN1CCN(C(=O)CSc2ccc(Cl)cc2)CC1	6.35
Cc1ccc2nc(Cl)c3cc(C(=O)NCCCN4CCCC4)sc3c2c1	-10.3
CCC(CC)C(=O)Nc1ccc(Nc2ccccc2)cc1	8.32
CC(C(=O)Nc1ccc(C#N)cc1)N(C)CC(=O)Nc1cccc(F)c1 (stereo not drawn)	-64.7
O=C(NCc1nnc(SCC(=O)N2CCCC2)o1)c1ccco1	-7.2
CN(C)CCCN(C(=O)c1ccco1)c1nc2cc3c(cc2s1)OCO3.Cl	-43.7
O=C(c1cc2ccccc2oc1=O)N1CCN(CCc2ccccc2)CC1	-71.8
Cc1nc2ncnn2c(C)c1CCC(=O)N1CCOCC1	1.89
COc1cccc(N(CC(=O)NC(C)c2ccccc2)S(C)(=O)=O)c1 (stereo not drawn)	22.3
CCN1CCN(C(c2cccnc2)c2c(NC(=O)c3ccco3)sc(C)c2C)CC1 (stereo not drawn)	-58.4
O=C(CSc1ncccn1)Nc1ccccc1	3.55
COC(=O)C1=C(c2ccc(F)cc2OCc2ccccc2)C[C@@H]2CC[C@H]1N2C(=O)NCCO	3.42
O=C(O)c1ccccc1C(=O)Nc1ccc(-n2nc(C(F)(F)F)cc2C(F)(F)F)cc1	12.8
CCOC(=O)C1(Cc2cccc(OC)c2)CCN(C(C)COC)CC1 (stereo not drawn)	5.9
Cc1ccc(CNC(=O)CCSCCC(=O)NCc2ccc(C)cc2)cc1	7.08
C=CCNC(=O)C1CCN(c2cc(C)nc(-c3ccccc3)n2)CC1	-58.2
CCN(c1ccc(OC)cc1)S(=O)(=O)c1nnc(NC(=O)C2CCCCC2)s1	12.2
CC(C)Cn1cnc2c1c(=O)n(C)c(=O)n2C	27.8
COc1ccc2c(c1)[nH]c1c(=O)n(/N=C/c3ccc(OC)c(COc4ccccn4)c3)cnc12	-9.63

Compound	hERG current change (%, negative = inhibition) at 10uM [%]
O=C(NCCCN1CCN(CCCNC(=O)c2ccc(F)cc2)CC1)c1ccc(F)cc1	-51.1
CN(CCCC(=O)NC1CC(C)(C)NC(C)(C)C1)S(=O)(=O)c1ccc([N+](=O)[O-])cc1	12.5
N#Cc1ccc(Cn2c(-c3ccc(F)cc3)noc2=O)cc1	-17.8
O=c1c2ccccc2nc(SCc2ccc([N+](=O)[O-])cc2)n1-c1ccccc1	10.9
N=C1/C(=C\c2ccc(-c3cccc(C(=O)O)c3)o2)C(=O)N=C2SC=C(c3ccccc3)N12	0.469
CC1CCN(C(=O)/C(=C\c2ccccc2F)NC(=O)c2ccccc2)CC1	-52.7
CN1CCN(Cc2nc3c(c(=O)[nH]c(=O)n3C)n2CCc2ccccc2)CC1	-28.1
COc1ccc(-n2c(/C=C/c3ccc(O)c(O)c3)nc3ccccc3c2=O)cc1	10.6
CCCCC(=O)NC(=S)Nc1c(C)cc(Br)cc1C	2.71
COCc1nc(-c2ccc(-c3ccccc3)nc2OC)no1	-2.5
CC(C)C(=O)Nc1sc2c(c1C#N)CCCCC2	9.53
COc1ccc(/C=N/NC(=O)c2ccccc2NC(=O)c2ccco2)c(OC)c1	15.3
COc1ccc(OC)c(S(=O)(=O)Nc2cc3c4c(c2)CCN4C(=O)CC3)c1	-2.69
Cc1cccc(C(=O)N2CCN(CCNC(=O)C(=O)Nc3ccc(F)cc3)CC2)c1	-38.8
O=C(CSCc1ccco1)Nc1cc(C(F)(F)F)ccc1N1CCOCC1	-49
CC(C)OCCCNC(=S)N1CCC(C(=O)c2ccc3c(c2)OCCO3)CC1	-22.9
COc1cccc2cc(C(=O)NCCN3CCOCC3)c(=O)oc12	12.9
O=C(O)CC1c2ccccc2CCN1S(=O)(=O)c1ccc(F)cc1 (stereo not drawn)	8.32
COc1ccc(N2CCN(C(=O)CCc3nnc4ccc(N5CCC(C)CC5)nn34)CC2)cc1	-66.1
COCCn1c(SCC(=O)Nc2cc(C(C)(C)C)nn2-c2ccccc2)nnc1-c1ccncc1	-60
CCN1C(=O)C(O)(CC(=O)/C=C/C=C/c2ccccc2)c2ccccc21 (stereo not drawn)	-0.629

Compound	hERG current change (%, negative = inhibition) at 10uM [%]
CCCC12CN3CCN(CC(C3)/C1=N\NC(=O)c1ccc(C(C)(C)C)cc1)C2	-14.4
CC1CC(C)CN(C(=O)C2CCCN(c3ncnc4c3nc3n4CCCCC3)C2)C1 (stereo not drawn)	-35.8
NC(=O)NCc1cccs1	7.27
O=C(Nc1ccc(N2CCN(C(=O)c3ccccc3)CC2)c(Cl)c1)c1ncn[nH]1	-5.79
O=C(N/N=C\c1ccc(F)cc1)c1ccc(Cn2cc(Br)c([N+](=O)[O-])n2)o1	-59.9
CCOC(=O)c1c(NC(=O)CSc2nnc(-c3cccnc3)o2)sc(C(C)=O)c1C	-46.1
CC(=O)O/N=C(/c1nonc1N)N1CCN(c2ccc([N+](=O)[O-])cc2Cl)CC1	-33.9
CN1CCC(O)(c2ccc(Cl)cc2)C(C(=O)c2ccc(Cl)cc2)C1 (stereo not drawn)	-67.7
CCCCCn1c(CN2CCN(Cc3ccccc3)CC2)nc2c1c(=O)[nH]c(=O)n2C	-72.3
CC(=O)Nc1ccccc1-c1nc2cc(C#N)c(C#N)cc2[nH]c1=O	-4.17
Cc1cc(C)c(C(=O)N2CCCC(N3CCN(c4ccc(F)cc4)CC3)C2)o1 (stereo not drawn)	-73.6
COc1cc(OC)c(N(C)C(=O)c2cc3c(s2)-c2ccccc2S(=O)(=O)C3)cc1Cl	-13.2
CCN(C(=O)COc1ccccc1[N+](=O)[O-])C1CCS(=O)(=O)C1 (stereo not drawn)	0.104
O=C(c1cc(-c2ccc(Cl)cc2Cl)on1)N1CCOCC1	-9.72
CC(NC(=O)c1cc(F)c(F)c(F)c1F)c1ccc(-n2ccnc2)cc1 (stereo not drawn)	-65.2
CC(=O)N1CCc2cc(S(=O)(=O)NC(Cc3ccccc3)C(=O)Nc3cc(C)ccn3)ccc21 (stereo not drawn)	1.38
COc1ccc(NC(=O)CN2CCN(c3ccc(F)cc3)CC2)cc1Cl	-5.96
CCOC(=O)Cn1c(=O)n(Cc2ccco2)c(=O)c2ccc(C(=O)NCCc3ccccc3)cc21	-53.2
CN1C[C@@H]2C(c3ccc(Cl)nc3)C3(c4ccccc4)CC2(C3)[C@H]1c1ccccc1 (stereo partly drawn)	-43.1
CCC1Oc2ccccc2N(CC(=O)NCCCN2CCCC2)C1=O (stereo not drawn)	15.9
CN(C)S(=O)(=O)c1ccc(N2CCCC2)c(C(=O)Nc2ccccc2F)c1	-14.7

Reference: publication PMC4336329 (PLoS ONE, 2015)
